# Rows were chosen to be rich in hits. Some 1.1% of all compounds tested hit in one or more screens of this group.
# BJeLR lethal: kills HRASV12-expressing BJeLR cells; inhibition, % (no concentration beside the values); 300,000 tested, 0.17% active; BJeLR (HRASV12) viability, CellTiter-Glo ATP luminescence, 48 h; in the data active = inhibition above about 50%
# PrP UTR inh: inhibition of PrP 5' UTR reporter expression; inhibition, % (test concentration not listed); cell-based PrP 5' UTR mRNA reporter, plate reader; AID 488862; 340,000 tested, 0.35% active; in the data active = inhibition above about 52%
# PrPC TRFRET: reduces human prion protein on the cell surface | cell surface PrPC, TR-FRET read-out | inhibition, % at 13.8 µM | 370,000 tested, 0.43% active | AID 720596; in the data active = inhibition above about 24%
# MazF activator: increases E. coli MazEF RNase cleavage of RNA; P0AE70; FAM/BHQ RNA-DNA oligo cleavage fluorescence, 5 h; activation, % at 20 µM; 350,000 tested, 0.32% active; AID 504720; in the data active = activation above about 50%
# Target sequence (P0AE70 whole entry, looked up): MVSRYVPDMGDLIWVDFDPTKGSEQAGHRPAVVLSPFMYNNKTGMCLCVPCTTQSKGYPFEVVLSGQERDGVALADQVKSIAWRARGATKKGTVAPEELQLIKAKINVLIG
# Numbers stand for hits; 0 = inactive; - = no result given; + = active, no number.
SMILES,BJeLR lethal,PrP UTR inh,PrPC TRFRET,MazF activator
CCN1/C(=C/C(C)=C/c2sc3ccccc3[n+]2CC)Sc2ccccc21,63.5,0,0,0
CCOC(=O)[C@]12CCCC=C1N(CCCOC)C(=O)[C@@H]2CC(=O)N1CCN(C(=O)c2ccco2)CC1,-,-,0,-
Cc1[nH]c2ccccc2c1CC(=O)Nc1ccc(Nc2cccnc2)c(-c2cc(C(F)(F)F)cc(C(F)(F)F)c2)c1,-,-,0,-
O=C(c1ccccc1)c1nn(-c2ccccc2)c(=O)cc1C(F)(F)F,0,0,0,0
O=c1c2ccccc2nc(/C=C/c2ccc([N+](=O)[O-])o2)n1-c1ccc(O)cc1,64,0,0,0
CCOc1ccc(NC(=O)/C=C/c2ccccc2)c([N+](=O)[O-])c1,0,0,0,0
O=C(N[C@H](C(=O)N1CCC[C@H]1C(=O)NC1CCCC1)c1ccccc1)c1ccc(Cl)c(Cl)c1,-,-,0,-
COc1ccc(CCNS(=O)(=O)c2ccc(N3CCCC3=O)cc2)cc1,0,0,0,0
CCOC(=O)N1CCN(C(=O)C[C@H]2C[C@@]3(C(=O)OC)C(=C[C@H](C(C)C)O[C@@H]3C3CC3)N(Cc3ccccc3)C2=O)CC1,-,-,0,-
CC(C)CCN(C)C1CCN(C(=O)Nc2ccc(Cl)cc2)CC1,-,-,0,-
C=CCNc1nc(N2CCOCC2)c(C#N)c2c1CN(C)CC2,0,0,0,53.8
CC(Sc1ncnc2sccc12)C(=O)Nc1ccc(S(N)(=O)=O)cc1 (stereo not drawn),-,0,0,0
Cc1ccc(C(=O)Oc2cc(N)n(S(=O)(=O)c3ccc(F)cc3)n2)cc1,0,0,0,68
O=C1N[C@@H](Cc2ccccc2)C(=O)N2[C@H]1CSCCS2(=O)=O,-,-,0,-
CCOc1ccccc1C(=O)Nc1cc(Cl)ccc1O,0,0,0,68
CCN1/C(=C\C(=S)Nc2ccccc2)Sc2ccccc21,0,0,0,0
O=C1Nc2ccccc2Oc2cc([N+](=O)[O-])cc(Oc3ccccc3)c21,0,0,0,53
Cc1cc(C)c2cc3c(N)c(C(=O)Nc4c(C)[nH]c(=O)[nH]c4=O)sc3nc2c1,0,0,0,155
COC(=O)Cc1nnn2c1[C@H](C)[C@H](C(C)(C)C)OCC2,-,-,0,-
COC(=O)c1c(Cl)c2n3ccccc3c(C)c(-c3ccccc3)c-2c1C(=O)OC,0,0,0,0
Oc1c(N=Nc2ccccn2)ccc2ccccc12,61.0,0,0,0
Cc1cc2cc(C=C(C#N)C#N)c(Cl)nc2cc1C,0,0,0,53.2
C#CCNC(=O)C[C@H]1C[C@@]2(C(=O)OC)C(=C[C@H](C(C)(C)C)O[C@@H]2C)N(Cc2ccc(Cl)cc2Cl)C1=O,-,-,0,-
O=C(Nc1cccc2ncccc12)c1ccc(Cl)cc1,0,0,0,110.0
O=C(NCC1CCN(C(=O)C(=O)c2cccs2)CC1)c1ccc2ccccc2c1,-,-,0,-
SMILES,BJeLR lethal,PrP UTR inh,PrPC TRFRET,MazF activator
O=C(NCc1cccs1)C1CCCN(S(=O)(=O)c2cccc3ccccc23)C1 (stereo not drawn),-,-,0,-
CCCC/C=C1/C(c2ccccc2)N(Cc2ccc(OC)cc2OC)C2=NC(c3ccccc3)CC(=O)N21 (stereo not drawn),-,-,0,-
CCN1C(=O)[C@@H]2Cc3c([nH]c4ccccc34)C(c3cc(OC)c(OC)c(OC)c3)N2C1=S (stereo partly drawn),0,0,0,0
Cc1ccc2c(c1)-c1c(cnn1CC(=O)NCCc1ccc(Cl)cc1)CO2,-,-,0,-
CN(C)c1cc(-c2ccc([N+](=O)[O-])cc2)oc(=O)c1Cl,0,0,0,54.3
COc1cc([C@H]2c3[nH]c4ccccc4c3C[C@H]3C(=O)N4[C@@H](c5cc(OC)c(OC)c(OC)c5)c5[nH]c6ccccc6c5C[C@H]4C(=O)N23)cc(OC)c1OC,83,0,-,0
CC1C/C(=C/c2ccccn2)C(=O)/C(=C/c2ccccn2)C1 (stereo not drawn),0,0,-,0
N#CCCn1cc(/C=C(\C#N)c2nc3ccccc3s2)c(-c2ccc(F)cc2)n1,0,0,0,52.5
O=C(Nc1nc2ccccc2[nH]1)c1ccc(OC(F)F)cc1,0,0,0,0
Cc1ccc(S(=O)(=O)c2ccc([N+](=O)[O-])o2)cc1,-,0,82.5,0
CCOC(=O)/C(C#N)=N\Nc1cc(Cl)ccc1OC,0,0,0,325.8
COc1ccc(-c2ccc(SC)nn2)cc1,65.5,0,0,0
O=C(c1ccc2c(c1)OCCO2)N1CCN(Cc2ccccc2)CC1,0,0,0,0
COc1ccc2c(c1)sc(N)[n+]2Cc1cc(C)cc2cccnc12,52,0,0,0
CC(C)(C)C(=O)Nc1nc(C2CCCN2S(=O)(=O)c2ccc(Cl)cc2)cs1 (stereo not drawn),0,0,0,50.5
CCN(CC)C(=O)CSc1nnc(-c2ccc(C(C)(C)C)cc2)n1-c1ccc(Cl)cc1,-,-,0,-
CCOc1cc(OCC)cc(C(=O)N2CCC[C@@H]2C(=O)N2CCC[C@H]2C(=O)NCc2ccccc2)c1,-,-,0,-
Cc1cccc(Cl)c1NC(=O)N1CCCN(c2nc3ccc(Cl)cc3s2)CC1,0,0,0,0
CCCCCc1ccc(-c2n[nH]c(=O)c3ccccc23)cc1,-,-,0,-
CCOc1ccc(-c2cc(C(=O)NCCCn3ccnc3)c3ccccc3n2)cc1,0,0,0,0
O=c1[nH]c(=O)n(Cc2ccccc2Cl)c(O)c1C=Nc1ccc(F)cc1,0,0,0,53
CN(C)C(CNC(=O)C1CCN(S(=O)(=O)c2ccc(Cl)cc2)CC1)c1ccccc1 (stereo not drawn),0,0,0,0
Cc1ccc(NC(=O)c2sc(Cl)nc2-c2ccccc2)cc1C,0,0,0,66.7
COCc1c(C(C)C)nc(C(C)C)c(/C=C/[C@@H](O)C[C@@H](O)CC(=O)O)c1-c1ccc(F)cc1,72,-,-,-
CC(OC(=O)c1c2c(nc3ccccc13)/C(=C\c1ccc3c(c1)OCO3)CCC2)C(=O)Nc1ccc(S(N)(=O)=O)cc1 (stereo not drawn),-,0,-,165
SMILES,BJeLR lethal,PrP UTR inh,PrPC TRFRET,MazF activator
Cc1cc(C)c2c(c1)c(C)cc1nnc(SCC(=O)c3cccs3)n12,0,0,-,73.7
COc1ccc(NC(=O)/C(Cl)=C(/Cl)S(=O)(=O)Cc2ccccc2)cn1,0,0,94.3,0
OC(Cn1ccnc1)c1ccc(Cl)cc1Cl (stereo not drawn),0,0,0,158.8
O=C1Nc2ccccc2/C1=C/c1cnc[nH]1,0,0,0,0
Cc1c(C(=O)OCC(=O)N2CC(=O)Nc3ccccc32)oc2ccc(Br)cc12,67.6,0,0,0
COc1ccc(-n2c(O)c(/C=C3\C=Nc4ccccc43)c(=O)[nH]c2=O)cc1,0,0,0,304
COc1ccc(C2C(O)C(c3c[nH]c4ccccc34)=NN2C(=O)CCl)cc1 (stereo not drawn),100.3,0,0,0
CN1C(=O)C(C)(C)c2cc(S(=O)(=O)NCc3ccc(C(=O)NCc4ccco4)cc3)ccc21,0,0,0,139.7
Cc1nn(-c2ccccc2)c2sc(C(=O)N3CCN(S(=O)(=O)c4ccc(Br)s4)CC3)cc12,-,-,0,-
O=C(N[C@H](C(=O)N1CCC[C@H]1C(=O)NCc1ccccc1)c1ccccc1)c1ccc(Cl)cc1Cl,-,-,0,-
O=C(Nc1ccc(OCc2ccccc2)cc1)c1cccnc1,0,0,0,0
Cc1ccc(-c2nc3sc(C#N)c(N)n3c(=O)c2C#N)cc1,0,0,0,733.2
CCOC(=O)N1C2C=CC(C2)N1C(=O)OCC,-,0,0,157
COCCCNC(=O)c1ccc2c3c(onc13)-c1ccccc1C2=O,51,0,-,0

# Screens deposited in PubChem BioAssay by several laboratories.
